From PubChem BioAssay (NCATS)
Records with an inconclusive call do not appear. The source made the active and inactive calls. Calls follow the shape of the dose curve; as a rule, active = well fitted inhibition curve with a large enough effect in the repeat runs; inconclusive = weak or mixed curves; inactive = no such curve, though single readings can be large or run the other way.

Molecular target: Cytochrome P450 2C9 (Homo sapiens) (UniProt P11712)
Experiment: Cytochrome P450 family 2 subfamily C member 9 (CYP2C9) small molecule antagonists: luciferase biochemical (cell-free) qHTS assay (AID 1645842); also: nearly all actives have a fitted effect of over 55% in size
Settings: P450-Glo CYP2C9 enzyme assay, luciferin luminescence; series mostly up to 57.4 µM; activity change, negative = inhibition: at the top concentration
Outline: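 Luminescence, after 20 min with luciferin detection reagent, reflected CYP2C9 turnover during a 1 h NADPH-driven reaction at 37C. Enzyme-substrate mix contained 0.4% bovine serum albumin and was preincubated with compound 10 min at room temperature.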
% is scaled to controls: 0 for no effect and ±100 for the full control effect; potency is read from the fitted curve at half-maximal effect.

Chain of Cytochrome P450 2C9 (Homo sapiens) (P11712 whole entry, looked up): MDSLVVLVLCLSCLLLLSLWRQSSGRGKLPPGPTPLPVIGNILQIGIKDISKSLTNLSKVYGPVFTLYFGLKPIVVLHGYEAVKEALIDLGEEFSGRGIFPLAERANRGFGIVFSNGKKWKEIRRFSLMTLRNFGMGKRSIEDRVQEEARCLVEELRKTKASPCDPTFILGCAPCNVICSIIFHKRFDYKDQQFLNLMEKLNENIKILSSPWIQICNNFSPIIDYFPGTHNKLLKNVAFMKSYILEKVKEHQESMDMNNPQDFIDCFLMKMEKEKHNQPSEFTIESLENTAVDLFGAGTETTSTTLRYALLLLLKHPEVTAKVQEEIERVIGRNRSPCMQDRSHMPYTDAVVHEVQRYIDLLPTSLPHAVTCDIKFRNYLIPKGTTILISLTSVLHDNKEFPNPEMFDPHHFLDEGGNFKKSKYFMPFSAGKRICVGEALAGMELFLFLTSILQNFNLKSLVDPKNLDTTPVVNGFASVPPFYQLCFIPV

Row | Structure (SMILES) | Potency | activity change, negative = inhibition
1 | Cc1nc2c3ccccc3nc(NNC(=O)CCC(=O)N3CCN(c4cccc(Cl)c4)CC3)n2n1 | 12 µM (active) | 
2 | O=c1[nH]c2ccc(S(=O)(=O)Nc3cc(Cl)ccc3O)cc2o1 | 9.52 µM (active) | 
3 | COc1ccccc1NC(=O)Cn1c(=O)n(Cc2nc(-c3ccccc3)no2)c(=O)c2ccccc21 | 2.39 µM (active) | 
4 | Cc1cc(C)c(Cn2c3ccccc3c3cnn(CC(=O)NCc4ccccn4)c(=O)c32)c(C)c1 | 10.7 µM (active) | 
5 | COc1cc(NC(=O)CSc2nc3ccccc3nc2Cc2ccccc2OC)cc(OC)c1 | 0.301 µM (active) | 
6 | CCOc1ccc(S(=O)(=O)NCc2ccc3c(c2)CCN3C(=O)c2ccc(C)cc2)cc1 | 0.301 µM (active) | 
7 | CC1=C(C(=O)Nc2cccc(-c3ccn[nH]3)c2)C(c2ccccc2Cl)N=C(Nc2nc3ccccc3o2)N1 (stereo not given) | 0.477 µM (active) | 
8 | COc1ccccc1NC(=O)Cc1c(C(=O)O)[nH]c2ccc(Cl)cc12 |  | 20.5% (inactive)
9 | CCOc1ccc(NC(=O)Cn2cc(C(=O)c3ccco3)c3ccccc32)cc1 | 4.77 µM (active) | 
10 | COc1cc(Cl)c(C)cc1NC(=O)CSc1ncc(S(=O)(=O)c2ccc(C(C)(C)C)cc2)c(=O)[nH]1 | 0.425 µM (active) | 
11 | COCCCNC(=O)CCC(=O)NNc1nc2ccccc2c2nc(-c3ccccc3)nn12 | 9.52 µM (active) | 
12 | O=C(CSc1nc2ccccc2n1Cc1cccc(F)c1)N1CCN(c2ccc(F)cc2)CC1 | 3.38 µM (active) | 
13 | CCOCCCNC(=O)CCC(=O)NNc1nc2ccccc2c2nc(-c3ccccc3)nn12 | 3.38 µM (active) | 
14 | CCc1nnc(NC(=O)CSc2nc3c([nH]c4ccccc43)c(=O)n2-c2ccc(OC)cc2)s1 | 4.25 µM (active) | 
15 | Oc1ccc(C2(c3ccccc3F)CCC(F)(F)CC2)cc1 | 2.13 µM (active) | 
16 | Nc1nc(N)c(S(=O)(=O)c2ccccc2)c(Nc2ccc(Br)cc2)n1 | 4.77 µM (active) | 
17 | CCc1ccc(C2=CC(c3c(F)cccc3Cl)n3c(nc4ccccc43)N2)cc1 (stereo not given) | 5.35 µM (active) | 
18 | COc1ccc(Cn2c(SCC(=O)N3CCN(c4ccc(F)cc4)CC3)nc3ccccc32)cc1 | 1.69 µM (active) | 
19 | Cn1c(=O)c2c(nc(OC3CCN(C(=O)C4CC4)CC3)n2CCC(C)(C)C)n(C)c1=O | 12 µM (active) | 
20 | Cc1cccc(NC(=O)Cn2c(=O)n(Cc3ccc(C(=O)NCc4ccc5c(c4)OCO5)cc3)c(=O)c3ccccc32)c1 |  | 4.29% (inactive)

Row | Structure (SMILES) | Potency | activity change, negative = inhibition
21 | CCOc1ccc(CCNC(=O)CCCn2nc(C)c3sc4ccccc4c3c2=O)cc1OCC | 2.68 µM (active) | 
22 | COc1ccc(-c2cn3cccnc3n2)cc1NC(=O)c1cc(C)cc(C)c1 | 4.77 µM (active) | 
23 | COc1cccc(-c2cc(F)ccc2[C@H]2Cc3nc(N)nc(C)c3C(=O)N2)n1 | 6.74 µM (active) | 
24 | CCOc1cc(C(=O)Nc2ccc(-c3nc4ncccc4o3)cc2C)cc(OCC)c1OCC | 7.56 µM (active) | 
25 | COc1cccc(CNC(=O)C2CCCN(c3nn4cc(-c5ccc(C)cc5)nc4s3)C2)c1 (stereo not given) | 2.39 µM (active) | 
26 | C=CC(C)(O)CCC=C(C)CCC=C(C)C (stereo not given) | 21.3 µM (active) | 
27 | CC1=C(C(=O)Nc2cc(C(=O)O)ccn2)C(c2ccc(F)cc2Cl)N=C(Nc2nc3ccc(F)cc3o2)N1 (stereo not given) | 23.9 µM (active) | 
28 | CC(=O)C1=C(c2ccc(Cl)c(Cl)c2)N(C(C)=O)n2cnnc2S1 | 2.39 µM (active) | 
29 | COc1ccc(CNC(=O)c2nc(SCc3ccccc3F)ncc2Cl)cc1 |  | 5.92% (inactive)
30 | CC(C)(C)NC(=O)[C@@H]1C[C@@H]2CCCC[C@@H]2CN1CC(O)[C@H](Cc1ccccc1)NC(=O)[C@@H](CC(N)=O)NC(=O)c1ccc2ccccc2n1 (stereo not given in full) | 12 µM (active) | 
31 | CC(=O)c1ccc(NC(=O)Cn2cc(S(=O)(=O)Cc3ccccc3Cl)c3ccccc32)cc1 | 1.69 µM (active) | 
32 | Cc1ccccc1C(=O)Nc1sc2c(c1C(=O)O)CCC(C(C)(C)C)C2 (stereo not given) |  | -23.7% (inactive)
33 | COc1ccc(C(=O)NC(c2ccccc2Cl)c2cc(Cl)c3cccnc3c2O)cc1 (stereo not given) | 6.01 µM (active) | 
34 | C=C1CC[C@H](O)C/C1=C\C=C1/CCCC2(C)C1CCC2C(C)CCCC(C)C (stereo not given in full) | 23.9 µM (active) | 
35 | CC1(C#N)CCN(c2c(C(=O)N3CCC(C(=O)C4CC4)CC3)cnc3cc(F)c(F)cc23)CC1 | 9.52 µM (active) | 
36 | COc1ccc(C(C)=O)cc1CSc1nc(NCc2ccccc2)c2ccccc2n1 | 2.13 µM (active) | 
37 | CCOC(=O)c1nnc(NC(=O)C2=C(C)NC(Nc3nc4ccccc4o3)=NC2c2ccccc2Cl)s1 (stereo not given) | 16.9 µM (active) | 
38 | Cc1ccccc1C(=O)Nc1cccc(-c2nc3cccnc3s2)c1 | 6.74 µM (active) | 
39 | COC(=O)Cc1cccc(NC(=O)C2=C(C)NC(Nc3nc4ccccc4o3)=NC2c2ccccc2Cl)c1 (stereo not given) | 9.52 µM (active) | 
40 | COc1ccc(NC(=O)CSc2ncc(-c3ccc(Cl)cc3)[nH]2)cc1OC | 0.849 µM (active) | 
